Compound activity: PubChem, National Center for Advancing Translational Sciences (NCATS)
Luc counter: counter-screen: inhibitors of Kinase-Glo firefly luciferase | Kinase-Glo luciferase, ATP luminescence, 8 min | hit rate 0.28% among 200,000 | Potency, µM (doses to about 38.3 µM), inactives show at the top dose activity change, negative = inhibition, actives largely listed as inhibitors | Q27757; note: % is set by controls: 0 for no effect and ±100 for the full control effect; nearly all actives have a fitted effect of over 60% in size
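Compound is pinned into ATP-containing buffer (10 uM ATP, imidazole pH 7.2, 7 mM MgCl2). Kinase-Glo luciferase reagent is then added. Light output is recorded following an 8-min room-temperature incubation.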
Rab9 prom act: Rab9 promoter activation; Huh7 Rab9 promoter-luciferase reporter, luminescence, 24 h; Potency, µM (titrated, usually from 9.22 µM), for inactives: at the top dose activation, negative = inhibition, hits mostly activators; hit rate 2.8% among 320,000; AID 485297; note: % of control where 0% means no effect; nearly all actives have a fitted effect of over 60% in size
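Quantitative HTS format; Huh7 Rab9-luciferase reporter cells (1500/well) receive compound 2 h post-plating, incubate 24 h at 37 °C, then get luciferase reagent for 10 min before luminescence reading.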
ELG1 genotoxic: induces genotoxicity in HEK293T cells with luciferase-tagged ELG1; hit rate 1.3% among 330,000; AID 504466; HEK293T ELG1-luciferase reporter, luminescence, 16 h; Potency, µM (doses to about 46 µM), without a hit: at the highest dose activity change, positive = activation, actives largely listed as activators; note: % of control where 0% means no effect; nearly all actives have a fitted effect of over 60% in size
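ELG1-luciferase HEK293T cells, 2,000/well; compound pinned in; 16 hr, 37 °C, 5% CO2; ONE-Glo, 30 min RT; luminescence on CCD imager.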
SMN2 splice enh: SMN2 splice variant enhancement. hit rate 2.8% among 210,000. HEK293 SMN2-luciferase splicing reporter, luminescence, 30-36 h. Potency, µM (highest dose often 46.1 µM), for inactives: at the highest dose activity change, positive = activation, hits mostly activators. AID 1458; note: % of control where 0% means no effect; nearly all actives have a fitted effect of over 55% in size
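HEK293 cells carry an SMN2 […]–luciferase reporter in which exon 7 inclusion puts luciferase in frame. Cells were plated 10-12 h before compound addition, then incubated 30-36 h at 37C. ONE-Glo luminescence was read; sodium butyrate at 4.5 mM final served as control.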
FLuc modulator: counter-screen for miR-21 project: firefly luciferase inhibitors or activators | AID 588342 | purified FLuc, Km substrates, luminescence inhibition | Potency, µM (titrated, usually from 57.5 µM), inactives show top-dose activity change, negative = inhibition, usual class: inhibitors | hit rate 6.9% among 360,000;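 note: plate controls were vehicle for no effect and reference inhibitor for full effect; nearly all actives have a fitted effect of over 55% in size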
Target sequence (P08659 whole entry, looked up): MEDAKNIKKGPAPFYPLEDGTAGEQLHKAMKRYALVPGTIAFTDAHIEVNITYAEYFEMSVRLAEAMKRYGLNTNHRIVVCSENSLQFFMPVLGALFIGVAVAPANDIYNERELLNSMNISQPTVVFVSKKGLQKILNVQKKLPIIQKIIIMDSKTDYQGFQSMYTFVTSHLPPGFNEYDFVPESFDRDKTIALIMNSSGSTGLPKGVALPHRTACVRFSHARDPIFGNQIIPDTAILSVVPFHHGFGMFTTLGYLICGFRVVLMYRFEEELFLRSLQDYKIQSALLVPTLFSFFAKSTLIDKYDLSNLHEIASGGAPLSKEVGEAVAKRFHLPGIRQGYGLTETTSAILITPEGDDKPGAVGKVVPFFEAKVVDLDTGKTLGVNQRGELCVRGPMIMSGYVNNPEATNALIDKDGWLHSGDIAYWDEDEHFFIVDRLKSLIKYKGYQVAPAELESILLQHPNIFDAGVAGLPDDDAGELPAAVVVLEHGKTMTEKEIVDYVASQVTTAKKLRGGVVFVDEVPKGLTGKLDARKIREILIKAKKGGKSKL
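Biochemical qHTS of compounds, final roughly 60 µM downward over six points, against 10 nM purified firefly luciferase using Km concentrations of substrates (10 uM D-luciferin, 10 uM ATP) in Tris acetate pH 7.5 buffer; luminescence output.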
NPC1 prom act: activates the NPC1 promoter | Huh7 NPC1 promoter luciferase reporter, 24 h | Potency, µM (doses to about 9.22 µM), for the others: at the highest dose activation, actives largely listed as activators | hit rate 2.4% among 320,000 | AID 485313; note: % of control where 0% means no effect; nearly all actives have a fitted effect of over 60% in size
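Compounds in DMSO were transferred onto Huh7 NPC1-luciferase reporter cells pre-incubated 2 h; after 24 h at 37 °C, Amplite reagent was dispensed and luminescence recorded 10 min later.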
An asterisk follows results filed as active; ? = inconclusive; nt = no result given; [ ] = another dose, or the depositor's remark. An excerpt weighted towards active compounds, which were near 7.3% of everything screened. Calls come from the whole dose curve; as a rule, active = well fitted curve in the direction sought with a large enough effect; inconclusive = small, poorly fitted or top-dose-only effect, or another doubt; inactive = no such curve, though single readings can be large; an effect the other way counts as inactive or inconclusive. Potency is the fitted concentration of half-maximal effect.

SMILES | Luc counter | Rab9 prom act | ELG1 genotoxic | SMN2 splice enh | FLuc modulator | NPC1 prom act
N/C(=N\OC(=O)c1ccccc1[N+](=O)[O-])c1cccnc1 | -1.2% | 22.1% | ? | 24.2% | ? | 16.0%
CCOC(=O)C1CCN(S(=O)(=O)c2ccc(-c3nc4ccccc4s3)s2)CC1 | 4.8% | 17.1% | ? | -28.5% | 21.3µM* | 29.6%
COc1ccc(NC(=O)N2CCN(c3cccc(C(F)(F)F)c3)CC2)cc1 | -1.3% | -6.9% | -5.8% | -40.3% | 1.0% | -2.2%
CCN1CCN(c2cc(C)c3cc(NC(=O)c4ccc(OC)c(OC)c4)ccc3n2)CC1 | 0.3% | -1.5% | 1.2% | 12.7% | -14.9% | 5.4%
O=C1CC(c2ccc3c(c2)OCCO3)Oc2ccc([N+](=O)[O-])cc21 (stereo unspecified) | nt | 0.562µM* | 0.651µM* | nt | 0.269µM* | ?
COc1cccc2oc3ccc(C#CC4(N)CCCCC4)cc3c(=O)c12 | nt | ? | 18.3µM* | nt | 6.01µM* | ?
C=CCn1c(COc2ccccc2)nnc1SCC(=O)N/N=C/c1cc(Cl)ccc1O | 1.2% | nt | nt | 9.7% | 0.3% | nt
COc1cccc(C(=O)Nc2nc3ccccc3s2)c1 | nt | 2µM* | 4.11µM* | nt | 2.13µM* | 3.55µM*
COC(=O)Cc1ccc2c3ccccc3n(C)c2c1 | -1.5% | 4.0% | 1.7% | 10.0% | ? | 4.9%
O=C(CSc1nnc(Cc2ccccc2)n1C1CCCCC1)N1CCOCC1 | 2.1% | 2.2% | ? | 15.5% | -8.3% | 8.1%
Cn1ccnc1SCc1cn2ccccc2n1 | -11.5% | 3.16µM* | ? | ? | 16.9µM* | 3.16µM*
O=C(Nc1nc2c(F)c(F)c(F)cc2s1)c1ccco1 | nt | 2.51µM* | ? | nt | 6.01µM* | 2.24µM*
O=C(Nc1ccc(-c2cn3c(n2)SCC3)cc1)c1ccc2c(c1)OCO2 | -23.7% | ? | 6.2% | 4.0% | ? | 22.3%
O=C(CCCC(=O)OCC(=O)c1ccc(Cl)cc1)NC1CCCCC1 | nt | 4.0% | 3.2% | nt | 12µM* | 3.0%
COc1ccc(C(=O)O)cc1NC(=S)NC(=O)/C=C/c1ccc(C(C)C)cc1 | nt | -2.9% | 0.3% | nt | 10.7µM* | 1.7%
COc1ccc(/C=C/c2noc(-c3ccccc3O)n2)cc1 | ? | 26.5% | ? | 26.8% | 3.79µM* | ?
CCc1ccc(/C=C2/SC(=S)N(CCC(=O)NCCCN3CCOCC3)C2=O)cc1 | nt | -6.8% | 13.3% | nt | 5.36µM* | 10.3%
Oc1ccccc1/C=N/Nc1ncc(Br)cn1 | -4.6% | 24.9% | 16.4µM* | -73.4% | ? | -2.9%
CC1CCCCN1C(=O)CCC(=O)Nc1nnc(C2CCCCC2)s1 (stereo unspecified) | nt | 2.7% | -0.2% | nt | -2.6% | -3.2%
CCOC(=O)C1=C(COC(=O)/C=C/c2ccccc2F)NC(=O)NC1C (stereo unspecified) | nt | 1.6% | 10.0% | nt | 3.8% | -3.5%
C/C(=N\OC(=O)c1ccc(F)cc1)c1sc(-c2ccccc2)nc1C | -4.7% | 1.58µM* | ? | 20µM* | 4.8% | 2µM*
COc1ccc(CNC(=O)c2ccncc2)cc1 | nt | 6.8% | -3.8% | nt | 0.5% | 0.4%
Cc1cc2c(s1)c1cnn(-c3ccccc3)c(=O)c1n2C | nt | ? | -1.3% | nt | 6.75µM* | 14.6%
O=C(CNC(=S)NC(=O)c1ccc(F)cc1)c1ccccc1 | -5.2% | 1.6% | 4.3% | 28.1% | 3.5% | -0.3%
CC(=O)c1c(C)[nH]c(C(=O)N2c3ccccc3CC2C)c1C (stereo unspecified) | 0.8% | 8.7% | 13.9% | 1.9% | 3.9% | -0.1%
SMILES | Luc counter | Rab9 prom act | ELG1 genotoxic | SMN2 splice enh | FLuc modulator | NPC1 prom act
CCOc1ccccc1NC=C1C(=O)OC(C)(C)OC1=O | -3.0% | 1.7% | -0.8% | -4.1% | ? | 17.3%
O=C(N/N=C/c1ccccn1)c1ccc(Cl)c(Cl)c1 | nt | 2.0% | 20.6µM* | nt | ? | 0.0%
COc1ccc(-c2ccc(SCC(=O)NC3CCCC3)nn2)cc1OC | nt | 2.6% | 17.6% | nt | 15.1µM* | 10.8%
CNc1ncnc2sc(-c3ccccc3)cc12 | nt | 3.6% | 12.2% | nt | ? | 1.7%
O=C(COc1ccc2ccccc2c1Br)Nc1cccnc1 | nt | 3.5% | 17.8% | nt | 4.78µM* | ?
Cc1ccc2c(=O)c3ccccc3n(CCCN)c2c1C | -1.6%[39.9 µM] | nt | nt | nt | nt | nt
CCN(CC)c1ccc(C2C(C(=O)OC)=C(C)NC(C)=C2C(=O)OC)cc1 | -4.0% | -7.7% | 3.6% | 1.2% | 0.5% | -4.4%
CC1CCN(C(=O)c2cc(-c3ccc(Br)cc3)on2)CC1 | nt | nt | nt | -0.7% | 4.78µM* | nt
CCOC(=O)c1sc(=NC(=O)c2cccc(Br)c2)n(C)c1C | nt | 4.47µM* | ? | nt | -19.6% | ?
CCc1ccc(/C=N/N2CCN(c3ccccn3)CC2)cc1 | nt | 27.4% | 10.3% | nt | ? | ?
Cc1cc(C(=O)CSc2nc(N)cc(N)n2)c(C)n1-c1cccc(C(F)(F)F)c1 | 3.9% | -5.4% | -0.8% | -29.5% | 1.0% | -1.2%
CN(C)CCn1c(=S)[nH]c2ccccc2c1=O | -0.8% | 0.8% | 5.3% | 11.4% | 0.3% | 14.4%
COc1ccccc1CCc1nnc(CCC(=O)N(C)Cc2cccc3cnccc23)o1 | -4.7% | 2.82µM* | 4.8% | nt | 12µM* | 3.98µM*
O=C(O)CSc1ncnc2sc(-c3ccccc3)cc12 | -2.6% | 13.1% | -5.3% | 2.1% | 13.5µM* | 7.7%
COc1ccc2c(c1)CC/C(=C\c1ccc(OC)c(Cn3cccn3)c1)C2=O | -2.6% | 7.7% | -21.7% | -48.3% | 13.5µM* | -3.1%
N#Cc1c(-n2ccnc2)cccc1-n1ccnc1 | 8.4% | -3.9% | -0.1% | -8.8% | 4.9% | -5.5%
CCN(CC)c1ccc(/C=N/NC(=O)c2c[nH]c3ccccc23)cc1 | -5.3% | 1.4% | 1.0% | -17.1% | 10.7µM* | 6.1%
CCOC(=O)C1=C(C)C/C(=N\NC(=O)c2ccccc2O)CC1 | nt | ? | 25.9% | nt | 7.57µM* | ?
CCOc1ccc(C(=O)NC2=NCCS2)cc1 | -3.2% | 0.501µM* | ? | 14.1µM* | 10.7µM* | 1.12µM*
Cc1cc(OCC(=O)NCCc2nc3ccccc3[nH]2)cc(C)c1Cl | nt | nt | nt | -15.6% | -0.8% | nt
O=C(CNC(=O)c1ccc(Cl)cc1Cl)OCC(=O)c1ccc2c(c1)OCCO2 | -1.4% | 10.4% | -2.4% | -11.6% | 16.9µM* | 2.1%
O=C(Nc1ccon1)c1ccc(Cl)s1 | 0.0% | 0.0% | -3.7% | 7.5% | -2.8% | 12.6%
